Data reported in PubChem BioAssay (NCI).
Compounds without any hit were thinned out: in the full panel of roughly 83,000, 20% have a hit.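 The test compound was applied at a single concentration to cells in 96-well plates for 48 hours, and percent growth was recorded.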 A number with no mark means an inactive call. Active and inactive are the calls of the source. How the source made its calls: active means growth percent below 10; inactive means the rest.

Columns and labels:
Assay in all cases: NCI-60 one-dose screen, 48 h (100 = growth as untreated, 0 = no growth, -100 = all killed)
Conditions in all cases: 10 µM
SK-MEL-2 melanoma = tested on: SK-MEL-2 melanoma
EKVX NSCLC = tested on: EKVX NSCLC
SN12C renal = tested on: SN12C renal
UO-31 renal = tested on: UO-31 renal
ACHN renal = tested on: ACHN renal
CAKI-1 renal = tested on: CAKI-1 renal
A498 renal = tested on: A498 renal
CCRF-CEM leukemia = tested on: CCRF-CEM leukemia
MOLT-4 leukemia = tested on: MOLT-4 leukemia
RPMI-8226 leukemia = tested on: RPMI-8226 leukemia
OVCAR-8 ovarian = tested on: OVCAR-8 ovarian
OVCAR-5 ovarian = tested on: OVCAR-5 ovarian
OVCAR-4 ovarian = tested on: OVCAR-4 ovarian
SK-OV-3 ovarian = tested on: SK-OV-3 ovarian
IGROV1 ovarian = tested on: IGROV1 ovarian
OVCAR-3 ovarian = tested on: OVCAR-3 ovarian
HS 578T breast = tested on: HS 578T breast
NCI/ADR-RES ovarian = tested on: NCI/ADR-RES ovarian
SR leukemia = tested on: SR leukemia
TK-10 renal = tested on: TK-10 renal

SMILES | growth (SK-MEL-2 melanoma) | growth (EKVX NSCLC) | growth (SN12C renal) | growth (UO-31 renal) | growth (ACHN renal) | growth (CAKI-1 renal) | growth (A498 renal) | growth (CCRF-CEM leukemia) | growth (MOLT-4 leukemia) | growth (RPMI-8226 leukemia) | growth (OVCAR-8 ovarian) | growth (OVCAR-5 ovarian) | growth (OVCAR-4 ovarian) | growth (SK-OV-3 ovarian) | growth (IGROV1 ovarian) | growth (OVCAR-3 ovarian) | growth (HS 578T breast) | growth (NCI/ADR-RES ovarian) | growth (SR leukemia) | growth (TK-10 renal)
O=C1NC(=NC23CC4CC(CC(C4)C2)C3)N/C1=C\c1ccc2ncoc2c1 | -92.4% (active) | -14% (active) | 2.78% (active) | 1.68% (active) | -10.4% (active) | 7.48% (active) | -5.36% (active) | -6.48% (active) | 10.6% | -4.5% (active) | 13.4% | -14.4% (active) | 13.4% | 26.8% | 3.59% (active) | 24.1% | -0.689% (active) | 4.58% (active) | – | –
CCOc1ccc2ncc(C#Cc3cncc(C(=O)Nc4ccc(CN5CCN(C)CC5)c(C(F)(F)F)c4)c3)n2n1 | -75.7% (active) | -65.8% (active) | -82.9% (active) | -65.8% (active) | -87% (active) | 30.4% | 15.9% | 7.96% (active) | -8.54% (active) | -13.3% (active) | -60.9% (active) | -87% (active) | – | 45.7% | -58.2% (active) | -79.1% (active) | -28.2% (active) | -70.1% (active) | 1.01% (active) | –
Cc1ccc(-c2cc(C(=O)N=Nc3c(O)[nH]c4ccccc34)c3ccccc3n2)cc1 | 101% | 38.4% | -9.28% (active) | 51.6% | 25.8% | 24.3% | 88.2% | 22.9% | 31.7% | – | -15.8% (active) | 69.4% | 1.61% (active) | 91.2% | 60.1% | – | 12.4% | -16.9% (active) | 5.31% (active) | –
Nc1nc(-c2ccccc2)cc(-c2cc3ccccc3nc2Cl)n1 | 97.1% | 80.1% | 83% | – | 89.1% | 80.1% | 108% | 1.2% (active) | 59.2% | 19.2% | 83.9% | 97.8% | 96% | 99.2% | 97.9% | 67.7% | 82.8% | 80.7% | – | 111%
O=C1Nc2ccc(F)cc2/C1=C/c1cccc(OCc2ccccc2)c1 | -23.1% (active) | 18.4% | 20.2% | – | 22.4% | 25.9% | 80.2% | -4.49% (active) | 1.81% (active) | -28.1% (active) | 24.6% | 66% | 36.4% | 66.7% | 36.6% | 7.98% (active) | 32.3% | -13.9% (active) | – | 70.9%
O=C(Nc1ccccc1)Nc1nc2ccccc2s1 | 92.9% | 64.1% | 88.9% | 57.5% | 82.2% | 76.7% | 129% | 67.5% | – | 78.3% | 90.2% | 92.4% | 78.2% | 78.4% | 54.8% | 110% | 86.9% | 91.8% | – | –
O=c1[nH]c2ccccc2cc1CSc1ccc(Nc2nccc(-c3ccc4ccccc4c3)n2)cc1 | 96.5% | 68.1% | 54.1% | 93.7% | 79.5% | 72.6% | 82% | 79.9% | 75.1% | 67.5% | – | 62.9% | -13.6% (active) | 116% | 73.9% | 13.1% | 60.6% | 24.4% | 80.7% | –
COc1ccc(-c2nc(S(=O)(=O)c3ccc(C)cc3)c(S(=O)(=O)CC(=O)N(C)Cc3ccccc3)o2)cc1 | 51.1% | 84.6% | 47.4% | 34.8% | 6.56% (active) | 42.9% | 132% | -35.9% (active) | – | -35.3% (active) | 29.2% | 63.1% | 68.5% | 98.4% | 66.3% | 1.33% (active) | 67.2% | 28.8% | – | –
